# Measured values taken from PubChem BioAssay (Tox21).
# A number with no mark means an inactive call. Inconclusive results are not listed. Entries that show only a call come without a potency. The source made the active and inactive calls. Calls follow the shape of the dose curve; as a rule, active = well fitted curve in the direction sought with a large enough effect in the repeat runs; inconclusive = weak or mixed curves; inactive = no such curve, though single readings can be large; an effect the other way counts as inactive or inconclusive.
# Tests used:
# [1] = qHTS RealTime-Glo MT Cell Viability Assay in HEK293 cells - 16 hour (AID 1224872); also: nearly all actives have a fitted effect of over 50% in size; also: potency is read from the fitted curve at half-maximal effect; as to activity change, negative = cytotoxicity: top concentration of the series differs between compounds
# In short: (§1)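 Quantitative high-throughput screen of the Tox21 10K library in HEK293: cells and RealTime-Glo reagents plated together, compound added at 5 h, luminescence monitored through 40 h at 37 C.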
# [2] = qHTS RealTime-Glo MT Cell Viability Assay in HepG2 cells - 8 hour (AID 1224873); also: nearly all actives have a fitted effect of over 55% in size
# In short: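 Real-time viability: cells seeded at 600 per well together with NanoLuc and cell-permeant prosubstrate, compounds added after 5 h incubation. Luminescence tracked at 0, 8, 16, 24, 32 and 40 h of exposure.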
# [3] = qHTS RealTime-Glo MT Cell Viability Assay in HEK293 cells - 40 hour (AID 1224874); conditions: RealTime-Glo luminescence; max response: active compounds read low; also: nearly all actives have a fitted effect of over 50% in size; also: potency is read from the fitted curve at half-maximal effect
# In short: (§2)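 Real-time viability in HEK293: signal arises when living cells convert a prosubstrate for NanoLuc in the medium, so luminescence tracks viable cell number. Compound (23 nL, DMSO) added 5 h post-seeding; kinetic reads at 0–40 h, 37 C.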
# [4] = A CellTox Green Cytotoxicity Assay to monitor cytotoxicity in HEK293 cells - 24 hour (AID 1224875); also: series mostly up to about 77 µM; nearly all actives have a fitted effect of over 45% in size
# In short: (§3)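 Cells (HEK293, 600/well) and dye reagent are dispensed together. After 5 h at 37 C, 23 nL compound is pinned in. Plates stay at 37 C for 40 h with fluorescence read at 0h, 8h, 16h, 24h, 32h and 40h.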
# [5] = A CellTox Green Cytotoxicity Assay to monitor cytotoxicity in HepG2 cells - 16 hour (AID 1224876); also: nearly all actives have a fitted effect of over 45% in size; also: potency is read from the fitted curve at half-maximal effect
# In short: (§4)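 Cells and non-lytic dye reagent are dispensed together (600 HepG2 cells/well) and incubated 5 h before DMSO compound transfer. Kinetic fluorescence is then recorded in the same wells during 40 h at 37 C.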
# [6] = qHTS RealTime-Glo MT Cell Viability Assay in HepG2 cells - 32 hour (AID 1224877); also: nearly all actives have a fitted effect of over 55% in size
# In short: (§5)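 Compound treatment began 5 h after plating HepG2 cells (600/well) with NanoLuc luciferase and prosubstrate. Plates stayed at 37 C for 40 h; luminescence was captured at six time points, 0 h through 40 h.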
# [7] = A CellTox Green Cytotoxicity Assay to monitor cytotoxicity in HepG2 cells - 24 hour (AID 1224878); also: nearly all actives have a fitted effect of over 45% in size; also: potency is read from the fitted curve at half-maximal effect
# In short: as §4
# [8] = A CellTox Green Cytotoxicity Assay to monitor cytotoxicity in HepG2 cells - 40 hour (AID 1224879); also: nearly all actives have a fitted effect of over 40% in size; also: potency is read from the fitted curve at half-maximal effect
# In short: as §4
# [9] = qHTS RealTime-Glo MT Cell Viability Assay in HEK293 cells - 0 hour (AID 1224880); also: top concentration of the series differs between compounds; nearly all actives have a fitted effect of over 45% in size
# In short: as §2
# [10] = A CellTox Green Cytotoxicity Assay to monitor cytotoxicity in HepG2 cells - 0 hour (AID 1224882); also: nearly all actives have a fitted effect of over 35% in size; also: potency is read from the fitted curve at half-maximal effect
# In short: as §4
# [11] = A CellTox Green Cytotoxicity Assay to monitor cytotoxicity in HepG2 cells - 32 hour (AID 1224883); also: nearly all actives have a fitted effect of over 50% in size; also: potency is read from the fitted curve at half-maximal effect
# In short: as §4
# [12] = A CellTox Green Cytotoxicity Assay to monitor cytotoxicity in HEK293 cells - 8 hour (AID 1224884); also: nearly all actives have a fitted effect of over 35% in size; also: potency is read from the fitted curve at half-maximal effect
# In short: as §3
# [13] = qHTS RealTime-Glo MT Cell Viability Assay in HepG2 cells - 16 hour (AID 1224885); also: nearly all actives have a fitted effect of over 50% in size
# In short: as §5
# [14] = qHTS RealTime-Glo MT Cell Viability Assay in HEK293 cells - 8 hour (AID 1224887)
# In short: as §2
# [15] = A CellTox Green Cytotoxicity Assay to monitor cytotoxicity in HEK293 cells - 16 hour (AID 1224888); also: nearly all actives have a fitted effect of over 35% in size; also: potency is read from the fitted curve at half-maximal effect
# In short: as §3
# [16] = qHTS RealTime-Glo MT Cell Viability Assay in HepG2 cells - 0 hour (AID 1224889); also: nearly all actives have a fitted effect of over 50% in size
# In short: as §5
# [17] = A CellTox Green Cytotoxicity Assay to monitor cytotoxicity in HepG2 cells - 8 hour (AID 1224890); also: nearly all actives have a fitted effect of over 45% in size; also: potency is read from the fitted curve at half-maximal effect
# In short: as §4
# [18] = qHTS assay to identify small molecule antagonists of the estrogen receptor alpha (ER-alpha) signaling pathway using the BG1 cell line in the presence of 0.1 nM 17-beta-estradiol - cell viability counter screen (AID 1259241); also: nearly all actives have a fitted effect of over 40% in size
# In short: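 Cytotoxicity counter-screen: live-cell protease activity measured by fluorescence (30 min reagent step) in the same wells. Cells were VM7Luc4E2 with endogenous ER-alpha and ERE-driven luciferase, treated 22 hr at 37C alongside 0.1 nM 17beta-estradiol final.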
# [19] = A CellTox Green Cytotoxicity Assay to monitor cytotoxicity in HEK293 cells - 32 hour (AID 1224881); also: nearly all actives have a fitted effect of over 40% in size
# In short: as §3
# [20] = qHTS RealTime-Glo MT Cell Viability Assay in HEK293 cells - 24 hour (AID 1224886); also: nearly all actives have a fitted effect of over 50% in size; also: potency is read from the fitted curve at half-maximal effect; as to activity change, negative = cytotoxicity: top concentration of the series differs between compounds
# In short: as §1
smiles,measurement,setting,value
CC(C)(C)NSc1nc2ccccc2s1,Potency,[1],inactive
same,Potency,[2],inactive
same,max response,[3],8.62%
same,Potency,[4],inactive
same,Potency,[5],inactive
same,Potency,[6],inactive
same,Potency,[7],inactive
same,Potency,[8],inactive
same,Potency,[9],inactive
same,Potency,[10],inactive
same,Potency,[11],inactive
same,Potency,[12],inactive
same,Potency,[13],inactive
same,Potency,[14],inactive
same,Potency,[15],inactive
same,Potency,[16],inactive
same,Potency,[17],inactive
same,Potency,[18],inactive
COc1cc(C)ccc1O,Potency,[1],inactive
same,Potency,[2],inactive
same,max response,[3],3.04%
same,Potency,[4],inactive
same,Potency,[5],inactive
same,Potency,[7],inactive
same,Potency,[8],inactive
same,Potency,[19],inactive
same,Potency,[10],inactive
same,Potency,[11],inactive
same,Potency,[12],inactive
same,Potency,[13],inactive
same,Potency,[20],inactive
same,Potency,[14],inactive
same,Potency,[15],inactive
same,Potency,[16],inactive
same,Potency,[17],inactive
same,Potency,[18],inactive
O=C(O)c1cc(N=Nc2ccc([N+](=O)[O-])cc2)ccc1O,Potency,[1],inactive
same,Potency,[2],inactive
same,max response,[3],-17%
same,Potency,[4],inactive
same,Potency,[5],inactive
same,Potency,[6],inactive
same,Potency,[7],inactive
same,Potency,[8],inactive
same,Potency,[19],inactive
same,Potency,[10],inactive
same,Potency,[11],inactive
same,Potency,[12],inactive
same,Potency,[13],inactive
same,Potency,[20],inactive
same,Potency,[14],inactive
same,Potency,[16],inactive
same,Potency,[17],inactive
CCCCCCCCCCC[C@@H](C[C@@H]1OC(=O)[C@H]1CCCCCC)OC(=O)[C@H](CC(C)C)NC=O,Potency,[1],13400 nM (active)
same,Potency,[2],inactive
same,Potency,[3],6740 nM (active)
same,Potency,[4],inactive
same,Potency,[5],inactive
same,Potency,[6],inactive
same,Potency,[7],inactive
same,Potency,[8],19000 nM (active)
same,Potency,[10],inactive
same,Potency,[11],16900 nM (active)
same,Potency,[12],inactive
same,Potency,[13],inactive
same,Potency,[20],8490 nM (active)
same,Potency,[15],inactive
same,Potency,[16],inactive
same,Potency,[17],inactive
same,Potency,[18],inactive
CC(CO)Oc1ccccc1 (centres undefined),Potency,[1],inactive
same,Potency,[2],inactive
same,max response,[3],-11%
same,Potency,[4],inactive
same,Potency,[5],inactive
same,Potency,[7],inactive
same,Potency,[8],inactive
same,Potency,[9],inactive
same,Potency,[10],inactive
same,Potency,[11],inactive
same,Potency,[12],inactive
same,Potency,[13],inactive
same,Potency,[14],inactive
same,Potency,[16],inactive
same,Potency,[17],inactive
same,Potency,[18],inactive
O=C(O)CN(CCN(CC(=O)O)CC(=O)O)CC(=O)O,"activity change, negative = cytotoxicity",[1],0.0628% [at 2.72 µM]
same,"viability change, negative = cytotoxic",[2],-13.2% [at 2.72 µM]
same,max response,[3],7.27%
same,Potency,[5],1740 nM (active)
same,"activity change, negative = cytotoxic",[6],4.09% [at 2.72 µM]
same,Potency,[7],1740 nM (active)
same,Potency,[8],1960 nM (active)
same,"activity change, negative = cytotoxicity",[9],0.0989% [at 2.72 µM]
same,Potency,[10],1740 nM (active)
same,Potency,[11],1740 nM (active)
same,Potency,[12],1960 nM (active)
same,"activity change, negative = cytotoxic",[13],-5.14% [at 2.72 µM]
same,"activity change, negative = cytotoxicity",[20],5.68% [at 2.72 µM]
same,"activity change, negative = cytotoxicity",[14],-1.21% [at 2.72 µM]
same,Potency,[15],1960 nM (active)
same,"activity change, negative = cytotoxicity",[16],-5.49% [at 2.72 µM]
same,Potency,[17],1740 nM (active)
same,"activity change, negative = cytotoxicity",[18],-6% [at 3.27 µM]
